Potency and affinity values are given separately. Inconclusive results are not listed. Where a call stands in place of a potency, no number is given. Activity calls are given as the source filed them.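 Rule for the calls, unless noted: active = fitted dose curve reaches 40% lysis signal rise at or below the highest valid concentration tested for that sample; inconclusive = flat fit between 30% and 70%, or poor curve fit; inactive = signal falls, stays flat within 30%, or no crossing.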

The first assay can be described thus: fungal growth arrest, C. neoformans – Alamar Blue, cherry-picks, dose response (AID 686998;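 active = falling signal with fitted half-maximal potency no higher than twice the top valid tested dose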). Conditions: Cryptococcus neoformans growth, 24 h; series mostly up to 35 µM. A general note: Resazurin is reduced to fluorescent resorufin, in cell work by metabolically active cells.
With `COc1ccccc1-c1ccc2c(c1)O[C@@H](CN(C)C(=O)c1cccnc1)[C@H](C)CN([C@@H](C)CO)S2(=O)=O`, the outcome was inactive.
In the case of `C[C@@H]1CN([C@H](C)CO)C(=O)c2cc(-c3ccc(C#N)cc3)cnc2O[C@@H]1CN(C)C(=O)Nc1ccc(F)cc1`, the call was inactive.
Take `CCCN(C)C[C@@H]1OCCCC[C@H](C)Oc2ccc(NS(=O)(=O)c3ccc(C)cc3)cc2C(=O)N([C@H](C)CO)C[C@@H]1C`: the compound was classed as inactive.
Regarding `CCCNC(=O)N(C)C[C@H]1Oc2ncc(C#CC3CCCCC3)cc2C(=O)N([C@@H](C)CO)C[C@@H]1C`, the result was inactive.
Consider `O=C(C[C@@H]1CC[C@@H]2[C@H](COC[C@H](O)CN2S(=O)(=O)c2ccc(Oc3ccccc3)cc2)O1)NC1CCC1`, for which the call was inactive.
Same read-out and setting: in the case of `CO[C@@H]1CN(C)C(=O)c2cc(NS(=O)(=O)c3ccc(C)cc3)ccc2OC[C@@H](C)N(C)C[C@@H]1C` it was “inactive”.
For the compound `CCNC(=O)COc1cccc(C(=O)NCc2ccccc2)c1`, the compound was classed as inactive.

Another assay can be described thus: C. neoformans lysis by adenylate kinase leakage – AK release luminescence, cherry-picks, dose response (AID 687000).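 Note: luminescent detection of adenylate kinase leaking from lysed yeast.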 Conditions: 4 h, 100% = twice the neutral-control signal; series mostly up to 15 µM.
Consider `CCCC#Cc1cnc2c(c1)C(=O)N([C@@H](C)CO)C[C@H](C)[C@H](CN(C)C(=O)Nc1cccc(F)c1)O2`, for which the call was inactive.
As for `Cc1nnc(NC(=O)CSc2ncnc3c2cnn3-c2ccccc2C)s1`, the compound was called inactive.
On the same count and under the same terms, then `CO[C@H]1CN(C)C(=O)c2ccc(NC(=O)C3CC3)cc2OC[C@@H](C)N(Cc2ccc(F)cc2)C[C@@H]1C`, with “inactive”.
For `CCNC(=O)C[C@@H]1CC[C@H]2[C@@H](COC[C@@H](O)CN2S(=O)(=O)c2ccccc2F)O1`, the call was inactive.
Regarding `Cc1ccc(NC(=O)C2(C)CCN2C(=O)C2CCCCC2)cc1C` (configuration not stated), the call was inactive.
Take `C[C@H](CO)N1C[C@H](C)[C@@H](CN(C)C(=O)Nc2ccc(F)cc2)Oc2c(NS(=O)(=O)c3ccccc3)cccc2C1=O`: the call was inactive.
Same read-out and setting: in the case of `NC(=O)CN(c1ccccc1)S(=O)(=O)c1ccc(F)cc1` it was “inactive”; in that of `COc1cccc(C#Cc2cnc3c(c2)C(=O)N([C@H](C)CO)C[C@@H](C)[C@@H](CN(C)C(=O)C2CCOCC2)O3)c1`, “inactive”; in that of `O=C(Cc1cccs1)N1CCN(c2ccc([N+](=O)[O-])cc2)CC1`, “inactive”.
For the compound `O=C(NC[C@H]1[C@@H](c2ccccc2)[C@@H](CO)N1C(=O)C1CCC1)NC1CCCC1`, the result was inactive.
Still for that read-out and setting: then `CC(=O)c1cccc(NC(=S)NC2CCCCC2)c1`, with “inactive”; and `CCCNC(=O)C[C@@H]1CC[C@H]2[C@@H](COC[C@H](O)CN2Cc2ccccc2F)O1`, with “inactive”.
In the case of `C[C@@H]1CN([C@H](C)CO)C(=O)c2cc(-c3ccc(F)cc3)cnc2O[C@H]1CN(C)CC1CCCCC1`, the compound was called inactive.
`COc1ccc(S(=O)(=O)Nc2ccc3c(c2)C(=O)N([C@H](C)CO)C[C@@H](C)[C@@H](CN(C)C(=O)Nc2ccccc2)O3)cc1`: the compound was called inactive.
The same measure, in the same setting: then `O=C(NC(=S)Nc1ccc(CN2CCOCC2)cc1)c1ccc([N+](=O)[O-])cc1`, with “inactive”; and `CC(=O)N1[C@@H]2CN(S(=O)(=O)c3ccccc3F)c3ccccc3[C@@H]2[C@@H]1CO`, with “inactive”; and `CC(=O)N1[C@@H]2c3ccc(-c4ccccc4)c(=O)n3C[C@H]1[C@H](CO)[C@H]2C(=O)Nc1ccccc1`, with “inactive”.
As for `CO[C@@H]1CN(C)C(=O)c2cc(NS(=O)(=O)C3CCCCC3)ccc2OC[C@H](C)NC[C@@H]1C`, the compound was classed as inactive.
As to `C[C@@H]1CN([C@@H](C)CO)C(=O)c2cc(NS(=O)(=O)c3ccccc3)ccc2O[C@H]1CN(C)C(=O)NC1CCCCC1`, the call was inactive.
Still for that read-out and setting: in the case of `CC(C)NC(=O)Nc1cccc2c1O[C@@H](CN(C)C(=O)Nc1ccccc1)[C@@H](C)CN([C@@H](C)CO)C2=O` it was “inactive”; in that of `O=C(C[C@@H]1CC[C@H]2[C@@H](COC[C@H](O)CN2Cc2ccccc2F)O1)NC1CCC1`, “inactive”; in that of `O=C(C[C@H]1CC[C@H]2[C@@H](COC[C@@H](O)CN2C(=O)Nc2ccc(Cl)cc2)O1)N1CCCCC1`, “inactive”.
Still for that read-out and setting: then `CC(Sc1ncnc2c1cnn2-c1ccccc1)C(=O)Nc1ccc(N2CCOCC2)cc1` (configuration not stated), with “inactive”; and `C[C@H](CO)N1C[C@H](C)[C@@H](CN(C)C(=O)c2cccc(F)c2)Oc2cc(-c3cncnc3)ccc2S1(=O)=O`, with “inactive”.
Take `C[C@@H]1CN([C@@H](C)CO)S(=O)(=O)c2ccc(C#C[C@@H](C)O)cc2O[C@@H]1CN(C)C(=O)C1CCCCC1`: the compound was called inactive.
The same measure, in the same setting: then `COc1ccc(C#Cc2ccc3c(c2)O[C@H](CN(C)C(=O)Nc2cccc(OC)c2)[C@H](C)CN([C@@H](C)CO)S3(=O)=O)cc1`, with “inactive”; and `C[C@@H]1CN([C@@H](C)CO)C(=O)c2cc(NS(=O)(=O)c3cn(C)cn3)ccc2O[C@@H]1CN(C)C(=O)Nc1cccc2ccccc12`, with “inactive”.
Consider `CC(C)NC(=O)N(C)C[C@@H]1OCCCC[C@H](C)Oc2ccc(NC(=O)c3ccccc3)cc2C(=O)N([C@H](C)CO)C[C@H]1C`, for which the result was inactive.
As to `CNC[C@@H]1OCCCC[C@H](C)Oc2ccc(NC(=O)c3ccccc3)cc2C(=O)N([C@@H](C)CO)C[C@@H]1C`, the outcome was inactive.
Turning to `N#C[C@@H]1[C@@H](c2ccccc2)[C@@H](CO)N1C(=O)Cc1ccccc1`, the compound was called inactive.
Same read-out and setting: then `C[C@H]1CN([C@@H](C)CO)C(=O)Cc2cc(NS(=O)(=O)c3ccc(F)cc3)ccc2O[C@@H]1CN(C)S(=O)(=O)c1ccc(F)cc1`, with “inactive”.
As to `CCCNC(=O)Nc1ccc2c(c1)C(=O)N(C)C[C@H](OC)[C@@H](C)CN(Cc1cccnc1)[C@H](C)CO2`, the result was inactive.
Regarding `C[C@@H]1CCCCO[C@@H](CN(C)S(=O)(=O)c2ccc(F)cc2)[C@@H](C)CN([C@@H](C)CO)C(=O)c2cc(NS(=O)(=O)c3ccc(F)cc3)ccc2O1`, the call was inactive.
`COc1ccccc1-c1ccc2c(c1)O[C@@H](CN(C)C(=O)c1cccnc1)[C@H](C)CN([C@@H](C)CO)S2(=O)=O`: the compound was classed as inactive.
Same read-out and setting: in the case of `C[C@@H]1CN([C@H](C)CO)C(=O)c2cc(-c3ccc(C#N)cc3)cnc2O[C@@H]1CN(C)C(=O)Nc1ccc(F)cc1` it was “inactive”; in that of `CCCN(C)C[C@@H]1OCCCC[C@H](C)Oc2ccc(NS(=O)(=O)c3ccc(C)cc3)cc2C(=O)N([C@H](C)CO)C[C@@H]1C`, “inactive”; in that of `CCCNC(=O)N(C)C[C@H]1Oc2ncc(C#CC3CCCCC3)cc2C(=O)N([C@@H](C)CO)C[C@@H]1C`, “inactive”.
In the case of `O=C(C[C@@H]1CC[C@@H]2[C@H](COC[C@H](O)CN2S(=O)(=O)c2ccc(Oc3ccccc3)cc2)O1)NC1CCC1`, the result was inactive.
The same measure, in the same setting: then `CO[C@@H]1CN(C)C(=O)c2cc(NS(=O)(=O)c3ccc(C)cc3)ccc2OC[C@@H](C)N(C)C[C@@H]1C`, with “inactive”; and `CCNC(=O)COc1cccc(C(=O)NCc2ccccc2)c1`, with “inactive”.

Values taken from PubChem BioAssay.
